USP8 block: human USP8 deubiquitinase inhibition. P40818. purified USP8, Ub-rhodamine cleavage fluorescence, 30 min. inhibition, % at 20 µM. 47,000 compounds, 4.2% hits. AID 1645853
USP10 block: blocks human USP10 ubiquitin-rhodamine cleavage; Q14694; purified USP10, Ub-rhodamine fluorescence, 60 min; inhibition, % at 20 µM; 47,000 compounds, 1.1% hits; AID 1645856
USP30 block: inhibitors of human USP30 deubiquitinase; inhibition, % at 25 µM; 47,000 compounds, 5.3% hits; purified USP30, Ub-rhodamine cleavage fluorescence; Q70CQ3
Target sequence (Q70CQ3 whole entry, looked up): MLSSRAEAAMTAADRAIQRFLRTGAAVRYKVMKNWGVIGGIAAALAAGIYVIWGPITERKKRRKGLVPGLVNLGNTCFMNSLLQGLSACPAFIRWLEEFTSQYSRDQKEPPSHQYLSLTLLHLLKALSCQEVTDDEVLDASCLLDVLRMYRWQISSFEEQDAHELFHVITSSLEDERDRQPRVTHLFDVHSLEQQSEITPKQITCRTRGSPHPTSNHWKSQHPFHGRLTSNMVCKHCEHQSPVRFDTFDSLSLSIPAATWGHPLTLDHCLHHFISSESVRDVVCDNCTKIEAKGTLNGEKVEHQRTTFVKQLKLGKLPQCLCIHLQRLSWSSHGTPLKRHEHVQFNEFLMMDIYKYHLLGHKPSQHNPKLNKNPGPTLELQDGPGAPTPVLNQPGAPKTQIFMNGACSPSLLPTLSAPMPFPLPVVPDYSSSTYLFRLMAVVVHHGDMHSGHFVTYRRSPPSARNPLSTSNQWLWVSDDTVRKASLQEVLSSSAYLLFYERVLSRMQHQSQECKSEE
USP28 inh: blocks human USP28 ubiquitin-rhodamine cleavage. 47,000 compounds, 3% hits. purified USP28, Ub-rhodamine cleavage fluorescence, 30 min. inhibition, % at 25 µM
USP17 block: inhibitors of human USP17 deubiquitinase; inhibition, % at 50 µM; 47,000 compounds, 6.5% hits; A8MUK1; AID 1645855; purified USP17, Ub-rhodamine cleavage fluorescence, 3 h
An asterisk follows results filed as active; x = no result shown. A selection: hits, their analogues and other compounds. The true share with any hit is near 14%. Rule as the data show it: active = inhibition above about 30%; inactive = the rest.

SMILES	USP8 block	USP10 block	USP30 block	USP28 inh	USP17 block
O=C1CCN(C(=O)COc2ccc(Cl)cc2)c2ccccc2N1	1.5	0.6	15.3	-4.3	-8.9
Nc1nc(N2CCCC2)ncc1C(=O)NCc1ccccc1F	2.3	3.2	-26.8	5.8	5.1
Cc1ccc(-c2csc3ncn(Cc4ccco4)c(=O)c23)cc1	-1.3	3.8	8.7	32.0*	29.7
N#Cc1ccc(Cc2ncc(C(F)(F)F)cc2Cl)s1	0.3	2.7	-0.1	59.8*	2.7
COc1ccc(CCC(=O)Nc2nnc(C3CC(=O)N(c4ccc(C)cc4)C3)s2)cc1 (configuration not stated)	8.6	37.6*	7.5	-2.3	-0.3
NS(=O)(=O)c1cccc(NS(=O)(=O)c2ccc(/C=C/C(=O)OCC(=O)c3ccc(Br)cc3)cc2)c1	5.8	41.2*	18.0	58.9*	15.4
COc1ccc(COC(=O)NC2CCN(S(=O)(=O)c3ccc(OC)cc3)CC2)cc1	-12.1	-4.0	-61.7	-0.9	-41.4
Cc1ccc(CNC(=O)Cn2c(-c3ccccc3)nc(C)cc2=O)cc1	16.0	-0.2	4.5	0.2	-2.6
O=C(C1CC1)N1CCC2(C1)c1ccccc1S(=O)(=O)N2Cc1ccc(F)cc1 (configuration not stated)	8.2	2.2	35.6*	8.2	13.9
COCCNC(=O)c1cc(-c2cnc(-c3cccc(F)c3)nc2)cn1C	-2.2	-3.3	23.4	3.4	18.2
O=C(Nc1cccn(Cc2c(Cl)cccc2Cl)c1=O)c1ccccc1[N+](=O)[O-]	-48.5	5.5	46.3*	80.8*	8.7
O=C1CC(c2nc(-c3ccc(N4CCOCC4)cc3)no2)CN1C1CCCC1 (configuration not stated)	2.1	0.0	0.1	-1.6	2.0
COc1ccccc1N(C)S(=O)(=O)c1ccc2c(c1)NC(=O)CC(=O)N2	12.1	0.5	11.4	7.9	7.7
Cc1ccc(NS(=O)(=O)c2ccc(F)c(Cl)c2)cc1S(=O)(=O)N(C)C	-48.2	10.6	-6.3	-0.2	-4.9
Cc1cc(-c2cnc(N3CCCCC3)nc2C2CCN(c3cnccn3)CC2)on1	6.4	-2.2	34.4*	8.4	16.8
O=C(Cc1ccccc1)Nc1nc(-c2ccccc2)ns1	-0.2	2.9	36.9*	20.6	2.8
N#Cc1ccc(OCC(=O)NC(Cc2ccccc2)c2nc3ccccc3[nH]2)cc1 (configuration not stated)	35.8*	-2.1	9.5	2.9	11.6
O=C(CCc1ccc2[nH]ccc2c1)NCc1ccc(F)cc1	-12.2	-5.3	-55.3	-23.5	-21.1
CCC(=O)N1c2ccccc2NC2=C(C(=O)CC(c3ccco3)C2)C1c1ccc(OC)c(OC)c1 (configuration not stated)	-0.4	0.2	-15.0	2.7	0.1
COc1cc(C(=O)NC(c2ccccc2)C2CC2)cc(OC)c1C (configuration not stated)	19.4	3.1	12.6	9.0	15.8
COc1c(C)cnc2c1c(=O)n(CC(=O)NCc1ccc3c(c1)OCO3)c(=O)n2C	12.6	-1.4	36.0*	5.2	22.2
Cc1nn(-c2nc3ccccc3[nH]2)c2c1C(c1cccs1)CC(=O)N2 (configuration not stated)	38.4*	19.1	-18.5	30.5*	52.3*
COc1cc(OC)cc(C(=O)Nc2cc(-c3cccnc3)no2)c1	12.7	0.0	16.5	12.2	8.0
O=C(NCc1ccc(F)cc1)c1cc(OCc2ccccc2)nc2ccccc12	-64.3	2.3	31.3*	8.2	15.7
Cc1cc(C)cc(NC(=O)c2cnn(-c3ccccc3)c2-n2cccc2)c1	5.7	6.0	5.6	5.9	6.6
SMILES	USP8 block	USP10 block	USP30 block	USP28 inh	USP17 block
Cc1c(-c2ccc(C#N)cc2)oc2ccc(Br)cc2c1=O	5.2	3.1	-4.5	-0.1	69.7*
Cc1ccc(NC(=O)c2cc(-c3ccccn3)nc3c(Cl)cccc23)nc1	63.2*	-4.0	-20.0	-17.5	18.2
O=C(Nc1ccccc1)c1cn2c3c(cccc3c1=O)CC2	17.5	6.4	0.6	2.9	68.6*
C=C1C=C(CCC(=O)O)C(=O)OC1/C=C/C=C/C (configuration not stated)	98.4*	95.3*	80.3*	99.2*	100.8*
O=C(Nc1ccc(CN2CCOCC2)cc1)NC12CC3CC(CC(C3)C1)C2	13.5	0.1	14.9	16.7	-0.1
CN(C)c1ccc(-c2noc(C(=O)NCc3ccncc3)n2)cc1	12.9	1.6	31.0*	26.3	10.0
COc1ccc(NC(=O)C2[C@@H]3C(=O)N(C4CCCCC4)C(=O)[C@@H]3[C@H]3c4ccccc4C=CN23)cc1 (some centres not stated)	77.7*	-15.5	-59.9	13.0	60.5*
O=C(c1ccc(-n2cccc2)cc1)N1CCCC2(COCCN(c3ncccn3)C2)C1 (configuration not stated)	-2.6	-3.3	x	x	-14.4
CCCCN1Cc2sc(NC(=O)Nc3ccccc3F)nc2C1=O	1.8	0.2	1.1	0.4	32.5*
O=C(N[C@@H]1CC[C@@H](Oc2cccnc2)[C@H](O)[C@H]1N1CCCCC1)c1ccccn1	-0.1	3.9	-0.2	0.6	x
Cc1ccc(NC(=O)CSc2nnc(-c3ccccc3NC(=O)c3ccccc3)o2)cc1Cl	23.8	10.5	15.9	7.4	13.2
CCOc1ccc(C(=O)OCC(=O)Nc2ccc3c(c2)OCCO3)cc1OC	-16.6	-0.7	-7.9	-10.0	16.7
CCC(=O)Nc1nc2cc(NC(=O)Nc3cccc(C)c3)ccc2s1	29.1	23.2	38.1*	15.6	12.9
CC(C)OCCCN1C(=O)C2C(C(=O)Nc3ccc(Oc4ccccc4)cc3)C3C=CC2(O3)C1C(=O)NC1CCCCC1 (configuration not stated)	8.1	5.1	12.9	18.1	50.7*
O=C(Nc1ccc2c(c1)OCCO2)Nc1ccccc1OCc1cc(=O)n2ccccc2n1	-8.4	-2.2	-3.9	8.3	4.3
COc1cc(-c2ccccc2)c(O)c(O)c1-c1ccccc1	72.5*	67.4*	90.9*	96.3*	98.9*
CCOc1ccccc1NC(=O)Cn1c(=O)n(CCCC(=O)NC2CCN(Cc3ccccc3)CC2)c(=O)c2ccccc21	-37.6	2.1	11.3	4.8	0.4
O=C(COc1ccc(Br)cc1)Oc1ccc(-n2cnnn2)cc1	11.5	1.3	-17.9	-6.0	-6.4
Cc1c(C#N)c2ccccc2n1CC(=O)NCC1CCCO1 (configuration not stated)	0.8	-3.1	-29.5	-7.5	-7.3
Cc1ccc2[nH]c(=O)c(CN(Cc3cccnc3)C(=O)c3cccc(Cl)c3)cc2c1	12.1	0.5	50.6*	7.2	9.0
Cc1noc(-c2ccc(SCC(=O)Nc3cccc(F)c3)nc2)n1	-12.7	-4.2	-83.5	-17.4	-74.6
CCc1ccc(NC(=O)CN=C2NS(=O)(=O)C(c3ccc(CC)cc3)=C2C)cc1	1.2	7.6	23.1	22.3	57.7*
CN(Cc1ccccc1)S(=O)(=O)c1ccc2[nH]c(=O)[nH]c2c1	3.0	4.0	25.5	1.6	37.4*
Cc1ccc(Cn2nnc3c(=O)[nH]c(C4CCN(C(=O)CC(C)(C)C)CC4)nc32)cc1	9.6	7.1	29.0	31.5*	9.6

Source: PubChem
